Compounds with a hit are over-represented: about 6.1% of the library has one in this group of screens.
DRD3 antagonist – antagonists of human D3 dopamine receptor; 2.5% of 360,000 active; AID 652054; max response, negative = inhibition, %; D3R cells, DiscoveRx beta-arrestin luminescence, antagonist mode; stronger effect = lower value; in the data active = max response below about -50%; inconclusive = no clear call, values can overlap the other calls
Target sequence (P35462 whole entry, looked up): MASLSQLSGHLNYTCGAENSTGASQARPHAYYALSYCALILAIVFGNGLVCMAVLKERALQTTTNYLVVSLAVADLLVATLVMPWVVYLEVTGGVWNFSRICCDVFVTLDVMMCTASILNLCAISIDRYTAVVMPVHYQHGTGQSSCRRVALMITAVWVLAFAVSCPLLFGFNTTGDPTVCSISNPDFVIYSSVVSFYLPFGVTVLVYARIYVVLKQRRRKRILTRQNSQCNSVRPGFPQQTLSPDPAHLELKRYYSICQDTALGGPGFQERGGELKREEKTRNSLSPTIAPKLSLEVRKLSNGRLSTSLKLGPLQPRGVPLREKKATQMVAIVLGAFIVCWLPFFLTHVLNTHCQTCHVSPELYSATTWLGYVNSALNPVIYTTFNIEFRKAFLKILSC
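Cells plated overnight at 1500 cells/well, then exposed to library compounds with dopamine controls for 90 minutes at 37 degrees C. DiscoveRx reagent added for 30–60 minutes at room temperature; luminescence read, quantitative HTS format.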
D1 ag – activates the human D1 dopamine receptor. 1% of 360,000 active. HEK293 T-REx D1 cells, calcium flux, agonist mode. P21728. activation, % at 2 µM; in the data active = activation above about 30%
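Agonism was scored from calcium flux recorded over 180 s (1 read/s) after pintool compound addition, following a 10-cycle baseline. Cells were inducible force-coupled HEK293 TREx D1, plated overnight at 30 C and loaded with no-wash calcium dye.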
D1 antag – blocks dopamine activation of the human D1 receptor. P21728. HEK293 TREx D1 cells, calcium flux, dopamine EC80; stronger effect = lower value. activity change, negative = inhibition, % at 10 µM. 3.2% of 360,000 active. AID 504652; in the data active = activity change below about -30%
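Compound effects on dopamine-evoked calcium signalling were measured in tetracycline-induced HEK293 Trex D1 cells. Dopamine at EC80 followed a 180 s compound pre-read, and fluorescence was tracked kinetically for 180 s more.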
D1 potentiator – human D1 dopamine receptor positive modulation; HEK293 TREx D1 cells, calcium flux, dopamine EC20 potentiation; potentiation, % at 10 µM; AID 504651; 0.036% of 360,000 active; P21728; in the data active = potentiation above about 30%
D3 ag – agonists of human D3 dopamine receptor. D3R DiscoveRx beta-arrestin cells, luminescence, 90 min. max activation, %. 0.58% of 410,000 active. AID 652048; in the data active = max activation above about 30%
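Agonist-mode cell screen: cells plated at 1500/well and incubated overnight at 37 °C, then exposed to library compounds for 90 min at 37 °C. Detection reagent was added for 30–60 min at room temperature, and luminescence was read.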
Each line names hits and unclear results; the compound was inactive in the other large screens; ! = repeats disagree.

COc1ccccc1NC(=O)c1ccc(NC(=O)CSc2ncn[nH]2)cc1	D1 antag -44.7
COc1cccc(CNC(=O)c2cc(C)nc3c2c(C)nn3-c2cccc(F)c2)c1	D1 ag 33 (no result: DRD3 antagonist)
N#Cc1ccccc1CSc1ccc(-c2nc3ccccc3[nH]2)cn1	D1 antag -35
Cc1ccc(C)c(C(=O)Cn2ncc(Cl)c(Cl)c2=O)c1	none
COC(=O)C1CCN(Cc2cn(Cc3ccccc3)nc2-c2cc3ccccc3o2)CC1	none
CCOc1ccccc1NC(=O)c1nc(SC(C)C)ncc1Cl	none (no result: DRD3 antagonist)
CC(C)CCNC(=O)C(=O)Nc1cc2c3c(c1)CCC(=O)N3CCC2	none
CCOC(=O)c1cc(-c2ccccc2)sc1NC(=O)CC(C)C	D1 antag -31
CC(=O)Oc1ccc2c(c1)C(=O)CCCCCC(=O)O2	DRD3 antagonist -70 (no result: D1 ag, D1 antag, D1 potentiator)
CCC(=S)/C=C1\Sc2ccccc2N1CCCS(=O)(=O)O	DRD3 antagonist -63
Cc1ccc(-c2nnc3ccccc3c2C(=O)Nc2cccc(C(F)(F)F)c2)cc1	none (no result: DRD3 antagonist)
CCOc1ccc(CCNC(=O)CCCc2nnc3n(C)c(=O)c4sccc4n23)cc1OCC	none (no result: DRD3 antagonist)
Cc1c(C(=O)N(C)C)sc2c1c(=O)n(-c1ccc(Cl)cc1)c(=O)n2CC(=O)C(C)(C)C	none (no result: DRD3 antagonist)
CCn1cc(C(=O)N2CCN(c3ccccc3)CC2)c(=O)c2cc(S(=O)(=O)N3CCC(C)CC3)ccc21	none (no result: DRD3 antagonist)
CCc1ccc(NC(=O)C(C)n2nnc3sc(-c4ccccc4)cc3c2=O)cc1 (stereo unspecified)	none (no result: DRD3 antagonist)
Cc1cccc(N(C)C(=O)C2CCC(CNS(=O)(=O)c3cccc4nsnc34)CC2)c1 (stereo unspecified)	none (no result: DRD3 antagonist)
CC(C)[C@H](NC(=O)c1ccccc1)C(=O)OCC(=O)NCC1CCCO1 (stereo partly specified)	none (no result: D1 ag, D1 antag, D1 potentiator)
Clc1ccc(N2CCN(Cc3c[nH]c4ncccc34)CC2)cc1	DRD3 antagonist -77.6 (no result: D1 ag, D1 antag, D1 potentiator, D3 ag)
Cc1cc(OCC(=O)Nc2ccccc2N2CCOCC2)c(C(C)C)cc1Cl	none
Cc1cc(C)c(NC(=O)C(=O)NCC(c2cccnc2)N2CCN(c3ccccc3F)CC2)c(C)c1 (stereo unspecified)	none (no result: DRD3 antagonist)
O=C(Cn1ncc2c([nH]c3ccccc32)c1=O)Nc1cc(F)ccc1F	none (no result: DRD3 antagonist)
CCCOc1ccccc1-n1sc2c(c1=S)-c1cc(OC)cc3c1N(C(=O)C3=O)C2(C)C	DRD3 antagonist -57
COc1ccc(N2CCN(CCCNC(=O)Nc3ccccc3Cl)CC2)cc1	none (no result: DRD3 antagonist)
Cc1ccccc1-n1nc(CO)c(C(=O)NCC(c2ccccc2)c2ccccc2)n1	none (no result: DRD3 antagonist)
O=C(Cc1ccccc1)Nc1ccc(NC(=O)c2cccs2)cc1Cl	D1 antag -30.8
Cc1ccc(O)c(C(=O)c2cc(C#N)c(=O)n(-c3nccs3)c2)c1	D1 ag 331
Nc1c(-c2nc(-c3ccccc3Cl)no2)nnn1-c1ccccc1F	none (no result: DRD3 antagonist)
CCOc1ccc(/C(C)=N/NC(=O)c2nnn(-c3nonc3N)c2-c2cccs2)cc1	D1 ag 115, D1 potentiator 41
Cc1nn(CCCC(=O)Nc2cccc(F)c2)c(=O)c2c1sc1ccccc12	none (no result: DRD3 antagonist)
COc1cc(/C=C/C(=O)OCC(=O)c2ccc3c(c2)NC(=O)CO3)ccc1OC(F)F	none (no result: D1 potentiator)
COc1ccc(CN2CC(=O)N(c3ccc(C)c(C)c3)C2=S)cc1OC	D1 antag -36.0
O=C(COc1ccc(-n2cnnn2)cc1)NC1CCCCC1	DRD3 antagonist -65
Cc1ccc(C)c(S(=O)(=O)NCc2ccncc2)c1	D1 antag -43
COC(=O)C1=C(C)NC2=C(C(=O)CC(c3cccs3)C2)C1c1ccsc1 (stereo unspecified)	DRD3 antagonist inconclusive, D1 antag -48
CC(C)c1ccc(NC(=O)CN2C(=O)c3cccc4cccc2c34)cc1	none (no result: DRD3 antagonist)
CCOc1ccc(CCNC(=O)c2cc(C)nc3c2c(C)nn3-c2cccc(F)c2)cc1	D3 ag 63 (no result: DRD3 antagonist)
COc1cccc(Cn2cccc(NC(=O)NC3CCCCC3)c2=O)c1	D1 antag -31
N#Cc1ccc(S(=O)(=O)N2CCN(Cc3cccs3)CC2)cc1	D1 antag -63.6
COc1ccc(N2CCN(C(=O)Cn3cnc4nc5c(cc4c3=O)CCCC5)CC2)cc1	D1 antag -31 (no result: DRD3 antagonist)
Cc1ccc(-n2c(CCC(=O)O)ccc2-c2cccs2)cc1Cl	D1 antag -57 (no result: DRD3 antagonist)
Cc1cc(NC(=O)CN2C(=O)C(C)(C)c3ccccc32)ccc1Br	none (no result: DRD3 antagonist)
Cc1cn(S(=O)(=O)c2ccc(F)c(Cl)c2)cn1	none (no result: DRD3 antagonist)
COc1cc(C(=O)N2CCN(CCc3ccccn3)CC2)cc(OC)c1OC	none (no result: DRD3 antagonist)
CC(NC(=O)Nc1ccc([N+](=O)[O-])cc1)C(c1ccccc1)N1CCOCC1 (stereo unspecified)	D1 ag 173
CSc1ccccc1C(=O)Nc1ccc2c(c1)OCCO2	none
Cc1ccc(CN2C(=O)c3ccccc3Sc3ccc(C(=O)NCCCN4CCOCC4)cc32)cc1	D1 ag 42.8!
COc1ccc([N+](=O)[O-])cc1NC(=O)c1ccccc1SC	D1 antag -43.5
Cc1cccc(N2CCN(CC(=O)NCC3CCCCC3)CC2)c1C	DRD3 antagonist -63
CCOc1ccccc1NC(=O)CSc1nnc(CNC(=O)COc2ccc(Cl)cc2)o1	D1 antag -38.0
O=C(COC(=O)c1cc([N+](=O)[O-])ccc1N1CCOCC1)Nc1ccccc1OC(F)F	D1 antag -31
Cc1cc2c(s1)c1c(n2C)C(=O)N(Cc2ccccc2F)C1	none (no result: DRD3 antagonist, D3 ag)
CCOC(=O)c1c(S(=O)(=O)N2CCCC(C(=O)Nc3cccc(Cl)c3)C2)c(C)n(C)c1C (stereo unspecified)	none (no result: DRD3 antagonist)
CCC(C(=O)Nc1cc(OC)ccc1OC)n1c(C)c2cnn(-c3ccccc3)c(=O)c2c1C (stereo unspecified)	none (no result: DRD3 antagonist)
CCc1nn(CC(=O)Nc2c(C)cccc2C)c(=O)c2cc3sccc3n12	none (no result: DRD3 antagonist)
c1ccc2c(NC3CCCC3)nnc(NC3CCCC3)c2c1	DRD3 antagonist -71
Cc1ccc(C)c(S(=O)(=O)NCc2ccc(C(=O)N3CCN(C)CC3)cc2)c1	D1 antag -32
Cc1c(O)ccc(NS(=O)(=O)c2ccccc2)c1C	D1 antag -36
O=C(/C=C/c1ccccc1)NCCSCc1ccccc1Cl	D1 antag -31.8
COc1ccc(CNS(=O)(=O)c2ccc(-c3cc(C(F)(F)F)on3)s2)cc1OC	none (no result: DRD3 antagonist)

Screens deposited in PubChem BioAssay by National Center for Advancing Translational Sciences (NCATS).
